Reference: PMC4552634, “A New Set of Chemical Starting Points with Plasmodium falciparum Transmission-Blocking Potential for Antimalarial Drug Discovery” (PLoS ONE, 2015)
Like-named read-outs stand apart in the source and are kept apart here. The whole screen tested about 13,000 compounds, of which about 3,200 (25%) showed an effect of 50% or more. The list shows a part of the results.

Test system: P. falciparum stage V gametocytes
Parameters: BacTiter-Glo ATP luminescence viability of purified stage V gametocytes in 384-well plates, per cent inhibition versus DMSO
Settings: 48 h, 5 µM, inhibitor

Compound | % Inhibition [%] | % Inhibition (% Inhibition) [%]
N#Cc1ccc(C(=O)Nc2ccc(-c3cccc(CN4CCCC4)c3)cc2)cc1 [TCMDC-132668] | 1.206 | –
COc1cc2c(cc1CCNCCCCNCCc1cc3c(cc1OC)CCCC3)CCCC2 [TCMDC-137319] | 108.4 | –
OCCOCCNCc1cccc(C#Cc2cc3ncnc(Nc4ccc(OCc5cccc(F)c5)c(Cl)c4)c3s2)n1 [TCMDC-138843] | -31.63 | –
CCC(CC)(Cc1ccccc1)NC(=O)[C@H](Cc1ccc(OC)c(OC)c1)Nc1ccc(C#N)c2ccccc12 [TCMDC-136638] | 82.88 | –
NC(=O)C1CCN(Cc2cccc(-c3cccc(-c4nc5ccc(F)cc5[nH]4)c3)c2)CC1 [TCMDC-132686] | -35.6 | –
CC1(C)N=C(N)N=C(N)N1OCOc1ccc(Cl)cc1 [TCMDC-131734] | 26.86 | –
Cc1cccc(CNc2nc(C)cc(N[C@@H](Cc3ccccc3)C(=O)NC3CCCC3)n2)c1 [TCMDC-134886] | 14.7 | –
O=C(N[C@@H](Cc1ccccc1)[C@H](O)CNC1CCOCC1)c1cc(C2CCCC2)cc(N2CCCCS2(=O)=O)c1 [TCMDC-134938] | 31.68 | –
Oc1ccc2nc(NCCCc3ccccc3)nc(NCCCc3ccccc3)c2c1 [TCMDC-138382] | 90.22 | –
CN(c1ccc2c(c1)nc(NC(=O)C1(c3cc(F)ccc3F)CC1)n2C)c1ccnc(Nc2cccc(CS(C)(=O)=O)c2)n1 [TCMDC-141964] | -60.83 | –
O=C(Nc1ccc(OC2CCN(Cc3ccsc3)CC2)c(Cl)c1)c1ccc(F)cc1 [TCMDC-134272] | -4.957 | –
CCC[C@@H]([C@@H](CC1CCCCC1)C(=O)NC(C(=O)Nc1nccs1)C(CC)c1ccccc1)N(O)C=O (some centres unmarked) [TCMDC-137999] | -15.87 | –
COc1ccc2nccc([C@@H](O)CN3CCC(NC(=O)Cc4ccc(Br)c5ccccc45)CC3)c2c1 [TCMDC-141168] | -21.28 | –
CC(C)CNCc1ccc(-c2cccc(CN(C(=O)Nc3ccccc3)C3CCN(Cc4ccccc4)CC3)c2)cc1 [TCMDC-140585] | 74.29 | –
C=Cc1ccc(-c2c(C)[nH]c(C)c(Br)c2=O)cc1 [TCMDC-135433] | 58.24 | –
O=C(Nc1cccc(C(F)(F)F)c1)c1cccc(S(=O)(=O)NC2CCN(CC3CCCCC3)C2)c1 (stereo not drawn) [TCMDC-132487] | 9.75 | –
CC(=O)N1Cc2ccccc2C1=O [TCMDC-131706] | 7.417 | –
COc1ccc2c(NN=Cc3ccc(F)cc3)cc(C)nc2c1 [TCMDC-142086] | 107.2 | –
CCCc1cc(OC)c(C[C@@H]2c3cc(O)c(Cl)cc3CCN2C)cc1OC [TCMDC-138128] | -6.481 | –
CCOc1c(CNCCCNc2cc(=O)c3ccccc3[nH]2)cc(I)cc1OC [TCMDC-139847] | -35.79 | –
CNC(=O)c1cnc(Nc2ccc(N3CCOCC3)cc2)nc1Nc1cccc(O)c1 [TCMDC-141385] | -8.649 | –
COc1ccc(C2CC(c3cccs3)=NN2C(=O)CNc2cccc(C#N)c2)cc1OC (centres unmarked) [TCMDC-125050] | -31.46 | –
CCN(CC)CCOc1ccc(Nc2ncc3cc(-c4c(Cl)cccc4Cl)c(=O)n(C)c3n2)cc1 [TCMDC-140940] | 0.9022 | –

Compound | % Inhibition [%] | % Inhibition (% Inhibition) [%]
CCCN1CCc2c(sc3nc(SCC(=O)Nc4ccc(C)cc4)n(-c4ccc(C)cc4)c(=O)c23)C1 [TCMDC-125451] | 5.583 | –
CC(C)c1ccc(C=CC(=O)NC2CCC(CN3CCC(c4c[nH]c5ccccc45)CC3)CC2)cc1 (centres unmarked) [TCMDC-139936] | 103.3 | –
NC(=O)c1ccccc1OCC(=O)Nc1cccc(-c2cccc(-c3nc4ccccc4[nH]3)c2)c1 [TCMDC-132127] | 20.22 | –
NCc1cccc(-c2ccc(CNC3CCN(Cc4ccccc4)CC3)cc2)c1 [TCMDC-140486] | 46.75 | –
Cc1cc(N2CCCCC2)nc2ccc(NC(=O)c3cncc(Br)c3)cc12 [TCMDC-124421] | 17.06 | –
O=c1cc(NCCCNCc2cc(Cl)cc(Cl)c2OCc2ccccc2)[nH]c2ccccc12 [TCMDC-139488] | -11.96 | –
Cc1cc(NC(=O)Nc2ccc(Oc3ccccc3)cc2)c2ccccc2n1 [TCMDC-134657] | -9.366 | –
Cn1ccc(-c2cccc(Nc3ccnc4cc(-c5nccs5)ccc34)c2)n1 [TCMDC-138336] | 105.5 | –
O=S(=O)(NC1CCN(c2ccnc3ccccc23)C1)c1ccc(OC(F)(F)F)cc1 (centres unmarked) [TCMDC-133581] | 2.209 | –
Cc1cc(NC(=O)Nc2ccc3nccc(N4CCN(C)CC4)c3c2)ccc1Br [TCMDC-139361] | 36.21 | –
O=C(/C=C/c1ccc(Cl)c(Cl)c1)NCCCCCN1CCCN(C(=O)Nc2ccc(OC(F)F)cc2)CC1 [TCMDC-135756] | -55.78 | –
CC(C)c1ccc(C=CC(=O)N2CCC(CCN3CCC(c4c[nH]c5ccccc45)CC3)CC2)cc1 [TCMDC-139942] | 110.7 | –
CC(C)CCN1CCC(Oc2ccc(NC(=O)c3ccsc3)cc2Cl)CC1 [TCMDC-133973] | 36.47 | –
O=C(Nc1cccc(-c2ccc(-c3nc4ccccc4[nH]3)s2)c1)c1ccncc1 [TCMDC-136956] | 6.685 | –
O=C(NCCNc1ccnc(Nc2ccc(F)cc2)n1)Nc1ccccc1F [TCMDC-133640] | -0.7257 | –
Cc1ccc(C)c(Sc2ccc(NC(=O)CN3CCN(C(=O)c4ccco4)CC3)cc2)c1 [TCMDC-124860] | -17.66 | –
CN(Cc1ccc(NC(=O)CCC2CCN(C(=O)/C=C/c3ccc(Cl)c(Cl)c3)CC2)cc1)C1CCOCC1 [TCMDC-140515] | 8.343 | –
CCCCCCn1c2c(c(=N)c3c1CCC3)CCC2 [TCMDC-125620] | 20.05 | –
COc1ccc2ncc(F)c(CCN3CC(O)C(CNCc4nc5c(cc4Cl)OCC(=O)N5)C3)c2n1 (centres unmarked) [TCMDC-136079] | – | 2.766
CN(C)Cc1cccc(-c2ccc3ccnc(N)c3c2)c1 [TCMDC-136795] | 100.3 | –
Cc1cc(N2CCCC2)nc(Nc2ccc(NC(=O)c3cccc(F)c3)cc2)n1 [TCMDC-124709] | -4.91 | –
CN(C)S(=O)(=O)c1ccc(Nc2nc(NCCC3C=NC=N3)nc3cc[nH]c(=O)c23)cc1 (centres unmarked) [TCMDC-135045] | -6.172 | –
O=C(/C=C/c1ccc(Cl)c(Cl)c1)NCCCCCN1CCC(NC(=O)Nc2cc(F)cc(F)c2)CC1 [TCMDC-135715] | -53.24 | –

Compound | % Inhibition [%] | % Inhibition (% Inhibition) [%]
Nc1c(Cl)cc(C(O)CNCCCCCOCCc2ccc3occc3c2)cc1Cl (centres unmarked) [TCMDC-132085] | 27.47 | –
Cc1cc(Nc2ncc(Cl)c(Nc3ccccc3C(N)=O)n2)n[nH]1 [TCMDC-134170] | -34.04 | –
NCc1ccc(-c2cccc(CNC3CCN(Cc4ccccc4)CC3)c2)cc1 [TCMDC-140478] | 84.33 | –
CCCn1c(Sc2ccc(C#N)c([N+](=O)[O-])c2)nnc1-c1ccc(Cl)cc1 [TCMDC-135581] | 50.77 | –
Cc1nc(-c2cccc(Nc3nccc(NCC(O)c4ccccc4)n3)c2)cs1 (centres unmarked) [TCMDC-136565] | 4.289 | –
CCCCCCCNc1cc(C)nc2ccc(OC)cc12.Cl [TCMDC-137622] | 19.17 | –
COc1ccc(Cl)cc1NC(=O)Nc1ccnc2ccccc12 [TCMDC-139457] | 13.69 | –
COc1cc2nc(Nc3ccc(C)cc3)nc(Nc3ccc(C)cc3)c2cc1OC.Cl [TCMDC-138540] | 91.22 | –
NC(=O)c1ccccc1OCC(=O)Nc1ccc(-c2cccc(-c3nc4ccc(C(F)(F)F)cc4[nH]3)c2)cc1 [TCMDC-132129] | 71.31 | –
N#Cc1cccc(C(=O)Nc2cccc(-c3ccc(C(=O)NCCCN4CCOCC4)cc3)c2)c1 [TCMDC-133694] | -17.34 | –
c1ccc(-c2nc3ccccc3[nH]2)c(Nc2ccnc3cc(-c4nccs4)ccc23)c1 [TCMDC-138346] | 44.29 | –
COc1ccc(Cc2c(C)nc3nc(N)nc(N)c3c2C)cc1OC [TCMDC-137649] | 1.878 | –
O=C(Cc1cc(=O)oc2cc(O)ccc12)N1CCC(CN2CCC(c3c[nH]c4ccccc34)CC2)CC1 [TCMDC-139881] | 9.393 | –
CC(C)(C)c1cc2cc(Nc3ccnc4cc(-c5nccs5)ccc34)ccc2[nH]1 [TCMDC-138349] | 14.13 | –
COc1ccc(CNC2Cc3ccccc3C2)cc1-c1cccc(S(=O)(=O)NCCN2CCCC2)c1 [TCMDC-132269] | 112.5 | –
Cn1c(=O)c(-c2c(Cl)cccc2Cl)cc2cnc(Nc3ccc(N4CCOCC4)cc3)nc21 [TCMDC-137156] | -23.94 | –
O=C(Cc1ccccc1)NC(CCN1CCC(N(C2CC2)S(=O)(=O)c2cccc(C(F)(F)F)c2)CC1)c1ccc(Cl)c(Cl)c1 (centres unmarked) [TCMDC-141710] | 20.7 | –
COc1ccc(N2CCN(CCCCNC(=O)c3ccc(/C=C/c4ccc(Cl)c(Cl)c4)cc3)CC2)c(OC)c1 [TCMDC-138175] | -78.16 | –
CCOc1ccc(-c2nc(NC(=O)CS(=O)(=O)c3ccccc3)sc2C)cc1 [TCMDC-123524] | 43.85 | –
CS(=O)(=O)NCCCNCc1ccc(-c2cccc(-c3nc4ccc(F)cc4[nH]3)c2)cc1 [TCMDC-133077] | 6.508 | –
N#Cc1cccc(-c2cnc(N)c(-c3nc4ccc(S(N)(=O)=O)cc4[nH]3)c2)c1 [TCMDC-138816] | 7.84 | –
NC(=O)c1cccc(Nc2nccc(Nc3ccc4[nH]c(-c5ccccc5)cc4c3)n2)c1 [TCMDC-138678] | -94.87 | –
